Data as given in the supplement of paper PMC3334620.
Whole data set: some 33,000 sequences, median “E-score (-0.5 to 0.5)” near -0.032, cut for the highest 2% near 0.36. For the sample, the highest values were picked, then their nearest neighbours and some sequences at random.

biological target: T1, Sko1 (UniProt Q02100); test: PBM E-score (8-mer binding enrichment) (E-score (-0.5 to 0.5)); higher = stronger / more preferred TF binding; conditions: protein concentration: 200 nM; construct: GST-full length
T1 sequence: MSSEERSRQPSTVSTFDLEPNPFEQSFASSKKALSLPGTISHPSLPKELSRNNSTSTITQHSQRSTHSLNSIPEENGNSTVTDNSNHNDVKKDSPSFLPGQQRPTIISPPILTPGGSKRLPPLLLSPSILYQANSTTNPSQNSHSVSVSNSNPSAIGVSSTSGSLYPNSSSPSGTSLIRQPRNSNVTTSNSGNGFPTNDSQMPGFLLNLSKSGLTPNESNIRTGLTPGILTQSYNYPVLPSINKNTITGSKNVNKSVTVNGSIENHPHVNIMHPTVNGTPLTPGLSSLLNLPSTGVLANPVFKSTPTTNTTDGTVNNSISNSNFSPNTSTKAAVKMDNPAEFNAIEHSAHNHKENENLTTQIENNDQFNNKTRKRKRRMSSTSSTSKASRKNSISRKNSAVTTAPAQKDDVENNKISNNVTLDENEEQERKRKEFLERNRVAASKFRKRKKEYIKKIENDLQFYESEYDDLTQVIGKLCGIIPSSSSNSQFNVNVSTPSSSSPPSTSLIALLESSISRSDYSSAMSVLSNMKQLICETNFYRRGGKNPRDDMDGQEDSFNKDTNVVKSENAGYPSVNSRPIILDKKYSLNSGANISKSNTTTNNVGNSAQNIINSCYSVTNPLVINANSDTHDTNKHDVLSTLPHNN
Method: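 Universal 'all 10-mer' protein binding microarrays (Agilent AMADID 015681) probed with GST-tagged S. cerevisiae TFs (full-length or DBD) made by in vitro transcription/translation (PURExpress), about 100-200 nM. Bound TF was detected with fluorescent anti-GST. Each ungapped 8-mer (which stands for itself and its reverse complement) is scored by the PBM enrichment score (E-score), a modified Wilcoxon-Mann-Whitney statistic from -0.5 to +0.5, computed with the Universal PBM Analysis Suite. Scale: above 0.35 generally sequence-specific binding.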

Row | Sequence | PBM E-score
1 | AAACCTGC | -0.203
2 | ATGTGCAC | -0.0142
3 | CCCGTCAG | -0.214
4 | AAGAGCAT | 0.0596
5 | CGACGTTC | -0.0745
6 | CCGTACGG | -0.262
7 | ATACGTCC | 0.369
8 | ACGTAGCT | 0.444
9 | ACCATACT | -0.0266
10 | ATGTACGG | -0.046
11 | CCACGCAG | 0.057
12 | AATGACGA | 0.476
13 | AACACGAA | 0.187
14 | CTTGTGCA | -0.154
15 | CACTGGGC | -0.304
16 | AGGTACTC | -0.109
17 | CACATACG | 0.276
18 | ACCACGGG | -0.243
19 | AGAGACGA | 0.0256
20 | AGGACGTG | 0.153
21 | TAGTGGAA | -0.149
22 | GCTGCGTA | 0.308
23 | ACGTCAAA | 0.447
24 | CATTACCC | -0.0584
25 | ATGTCAGC | 0.129

Row | Sequence | PBM E-score
26 | ATGTATTG | 0.196
27 | GGTACGAA | 0.19
28 | AGCGTGAT | 0.147
29 | AATACGGG | -0.111
30 | TATCGTCA | 0.42
31 | CAGACGCA | 0.055
32 | CGTCATCC | 0.475
33 | ACCGCCTC | -0.312
34 | ACCTGTCC | -0.267
35 | AAATCAGG | 0.0636
36 | AGGTAACT | 0.0427
37 | AACGTTAA | 0.243
38 | CCCTACCA | -0.0655
39 | CCAAACCG | -0.149
40 | GTCATAGA | 0.406
41 | GTGCCAAA | -0.0151
42 | AGTAATCC | 0.0657
43 | ACAATACT | 0.151
44 | GGGACATA | -0.139
45 | CTGTTAGA | -0.0627
46 | CGGCGTGA | -0.0945
47 | AGTCGTAA | 0.231
48 | CGTATACC | 0.132
49 | CGATGGGA | -0.0417
50 | CGTATATA | 0.418

Row | Sequence | PBM E-score
51 | CGTACGCA | 0.332
52 | ACGTCAGG | 0.457
53 | CGTAAGAA | 0.349
54 | AACTGACT | -0.0679
55 | AAATTACT | 0.196
56 | CTGGTTAC | -0.00958
57 | GATGACTA | 0.0669
58 | ATCCGTCG | -0.197
59 | CCACGTAG | 0.377
60 | GGACGTAC | 0.275
61 | CACGTAAC | 0.449
62 | CTCATTAA | 0.0254
63 | GTGACACA | 0.145
64 | CCGGATTC | -0.0976
65 | GACGCACA | 0.36
66 | TACGCACA | 0.401
67 | AAATTGAG | -0.0473
68 | CGAGCACA | -0.00253
69 | ACTCGTCT | -0.0567
70 | TAACGGCA | 0.0289
71 | ACGTCAAC | 0.469
72 | CACGTATC | 0.393
73 | GATTACGA | 0.418
74 | GAGCTACC | -0.212
75 | CCCAATAC | 0.0194

Row | Sequence | PBM E-score
76 | GACGTTAC | 0.365
77 | AATACGAA | 0.324
78 | TCACTGCA | 0.175
79 | AAACGTCT | 0.341
80 | GCGTCGTA | 0.234
81 | AAGTATGG | 0.023
82 | ACTAACAG | 0.0358
83 | ATGACCCG | -0.254
84 | ACTAGTGC | -0.13
85 | AGGTAGAT | -0.0309
86 | CGACGTAC | 0.412
87 | ACAACGAA | 0.0922
88 | CATTTGTC | 0.0524
89 | CGAGTCGC | -0.243
90 | CGCATACG | 0.378
91 | TCGCGACA | -0.0189
92 | ACACCACG | 0.063
93 | ATTTACGC | 0.281
94 | GCCCGTAA | 0.172
95 | CTGCGTCC | -0.112
96 | ACACGTTG | 0.188
97 | GCGACGCA | 0.128
98 | ACACGAAT | 0.233
99 | CTAGACTA | -0.139
100 | GCTCTAAA | 0.0432

Row | Sequence | PBM E-score
101 | TGATTCAA | 0.144
102 | ATAATGAC | 0.378
103 | AGGTTGTA | 0.15
104 | CACGTTAC | 0.305
105 | CGTCGTCA | 0.362
106 | ATGACAAA | 0.154
107 | CATCGAGA | 0.0586
108 | ATCGCCAA | -0.119
109 | GCGACGAA | 0.0338
110 | ACCTGAGC | 0.0188
111 | CTTCTACC | -0.3
112 | CGACGTCG | 0.209
113 | ATATGACG | 0.477
114 | TGGCGTAA | 0.414
115 | ACTGACGC | 0.334
116 | CTCGGATC | -0.0845
117 | GCGCCCGC | -0.165
118 | GGACATCA | 0.205
119 | AGCTTGCA | 0.0429
120 | TCAACCGA | 0.204
121 | ACGTTGTG | 0.311
122 | TAGAGCCA | -0.278
123 | CAATGATA | 0.254
124 | AAGTGACC | -0.141
125 | AGTCGCGG | -0.312

Row | Sequence | PBM E-score
126 | CATAATAG | 0.116
127 | CCTCTGCA | -0.229
128 | ACAGTCCG | -0.182
129 | ATCCGTAC | 0.151
130 | GCAGCGGC | -0.178
131 | ATGTTCTA | 0.0474
132 | ACCGTCAT | 0.378
133 | GCGTGGTA | -0.0393
134 | CGTATGGC | 0.348
135 | CCCATCGC | -0.232
136 | CTGAAAGA | -0.0455
137 | GCCGTCAA | -0.081
138 | CTTACGTC | 0.459
139 | AACACGTT | 0.313
140 | ATGAGTCC | 0.0501
141 | AATACGGC | 0.0384
142 | CCGTAGTC | -0.266
143 | CACGTGTC | 0.357
144 | AAACGTCC | 0.13
145 | CCACGCAA | 0.308
146 | CCGCCATC | -0.29
147 | AATGTCGA | 0.217
148 | ATGACTCC | -0.00531
149 | CCCACGCC | -0.127
150 | TCTGGCAA | -0.261

Row | Sequence | PBM E-score
151 | CGCGTCAG | 0.222
152 | TCGAGTCA | -0.00474
153 | GGCCCCTA | -0.188
154 | ACGTTAGA | 0.265
155 | ATCGTAAG | 0.234
156 | ATTACGGG | 0.206
157 | ATCGTCAC | 0.385
158 | CCATCATC | 0.0168
159 | TAGCGTCA | 0.398
160 | ACATCAGT | 0.179
161 | AGCACGAG | -0.0498
162 | CTACGCGA | 0.167
163 | GCAAACCA | -0.0509
164 | GCACGTCA | 0.477
165 | GCGATGAC | 0.374
166 | ACATCATA | 0.425
167 | ACGCACGT | 0.403
168 | CCTACAAA | -0.0324
169 | CACGTGAA | 0.319
170 | CTATGTCA | 0.338
171 | ATCGTACG | 0.282
172 | ACGTCCTC | 0.206
173 | CGCTAAAA | -0.102
174 | TACTGAAA | 0.219
175 | AGCGTCAT | 0.445

Row | Sequence | PBM E-score
176 | AAGTGTCG | 0.00605
177 | ACCCGTAC | -0.107
178 | CCAACGCA | 0.117
179 | CAACGTAG | 0.354
180 | AGATTGCG | 0.188
181 | GGTCGTTA | -0.0165
182 | CAGTGACC | -0.18
183 | CTGATCGC | -0.0786
184 | CGGAGAGA | -0.15
185 | GTACGGAC | -0.0428
186 | AGATTTGA | 0.144
187 | GCCTGTCA | -0.157
188 | CAAAGAAG | -0.00535
189 | TCACAAGA | -0.00762
190 | AGTACGTC | 0.435
191 | ACCCGAGC | -0.224
192 | CAGACCAC | -0.0177
193 | CTAATGAC | 0.299
194 | GCAACGTA | 0.399
195 | TCACGACA | 0.212
196 | AGCGTCAA | 0.166
197 | GACACGTC | 0.382
198 | GATACGAA | 0.227
199 | TGGCGGAA | -0.102
200 | GACCGCTC | -0.21

Row | Sequence | PBM E-score
201 | GCTCAAAC | -0.0717
202 | ACGTACAT | 0.449
203 | AATGCCTA | -0.0242
204 | AACGTCTC | 0.111
205 | ATCCACGC | -0.0735
206 | CATATGAC | 0.404
207 | GAGGGCGA | -0.265
208 | TCGTCTCA | -0.0858
209 | CACGTAAG | 0.448
210 | CCGCTCAC | -0.0552
211 | ACACATAC | 0.124
212 | GTCGGTGA | 0.049
213 | CAATGACC | 0.0293
214 | ATGGCGTC | 0.392
215 | ATGACGAG | 0.462
216 | CTTGAAAG | -0.0877
217 | TACGTCTA | 0.421
218 | ACACGGGG | -0.242
219 | CACGTTAA | 0.244
220 | CCCACGCA | 0.109
221 | GCTACGGA | -0.0597
